Here are results for 21 compounds from PubChem BioAssay (NCATS).

Inconclusive results are not listed. Activity calls are given as the source filed them. Calls come from the whole dose curve; as a rule, active = well fitted inhibition curve with a large enough effect; inconclusive = small, poorly fitted or top-dose-only effect; inactive = flat fitted curve, though single readings scatter.

Holding throughout (assay): qHTS profiling for inhibitors of Plasmodium falciparum proliferation (AID 504749); note: nearly all actives have a fitted effect of over 60% in size
What all share (conditions): P. falciparum in erythrocytes, SYBR Green DNA, 72 h; series mostly up to 28.7 µM
(qHTS replaces the single test concentration by a dilution series.)

In assay [1] the test system is CP237. The essentials: (§1)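 Parasite proliferation within erythrocytes, 72 h exposure. Endpoint: SYBR Green I fluorescence after overnight lysis at room temperature. Controls: 0.29 uM artemisinin, DMSO.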
The subject of assay [2] is CP238. In a few lines:
as §1

The test system of assay [3] is CP247. In a few lines: as §1
Assay [4] has as its system CP250. The essentials: as §1
For assay [5], the system named is CP252. The essentials: as §1
Assay [6] deals with CP256. In a few lines:
as §1

The test system of assay [7] is CP260. In a few lines: as §1
Assay [8] has as its system CP262. The essentials: as §1
Assay [9] concerns CP265. In a few lines:
as §1

Assay [10] relates to CP266. In a few lines: as §1
Potency is the fitted concentration of half-maximal effect.

For the compound `NC(=O)N1c2ccccc2C=Cc2ccccc21`, the Potency entry in assay [1], in assay [2], in assay [3], in assay [4], in assay [5] and in [6] was “inactive” each time. Besides, the Potency entry in assay [7], in [8], in [9] and in [10] was “inactive” throughout.

As for `CCN(CC)CCNC(=O)c1ccc(NC(C)=O)cc1`, the Potency entry in assay [1], in assay [2], in assay [3], in assay [4], in assay [5] and in assay [6] was “inactive” throughout. For the same compound, the Potency entry in assay [7], in [8] and in assay [9] was “inactive” in each case.

As for `C[C@H](CS)C(=O)N1CCC[C@H]1C(=O)O`, the Potency result in assay [1], in assay [2], in assay [3], in assay [4], in assay [5] and in assay [6] was “inactive” in each case. Also, the Potency entry in assay [7], in [8], in assay [9] and in assay [10] was “inactive” throughout.

Take `CCOC(=O)C1=C(C)NC(C)=C(C(=O)OC)C1c1cccc(Cl)c1Cl` (stereo not drawn): the Potency entry in [1], in assay [2], in assay [3], in assay [4], in assay [5] and in assay [6] was “inactive” throughout. Moreover, the Potency result in assay [7], in assay [8], in assay [9] and in assay [10] was “inactive” in each case.

For the compound `Cc1nc2c([nH]1)c(=O)n(C)c(=O)n2Cc1ccco1`, the Potency result in assay [1], in assay [2], in assay [3], in assay [4], in assay [5] and in [6] was “inactive” throughout. Further, the Potency entry in assay [7], in [8], in assay [9] and in assay [10] was “inactive” in each case.

Regarding `CCCCOCCOCCOCc1cc2c(cc1CCC)OCO2`, the Potency result in assay [1], in [2], in assay [3], in assay [4], in assay [5] and in [6] was “inactive” in each case. The Potency entry in [7], in [8] and in assay [9] was “inactive” each time.

On to `CCCCNC(=O)NS(=O)(=O)c1ccc(C)cc1`, for which the Potency result in assay [1], in assay [2], in [3], in assay [4], in assay [5] and in [6] was “inactive” in each case. Moreover, the Potency entry in [7], in assay [8], in [9] and in assay [10] was “inactive” throughout.

Consider `CN=C(NC#N)NCCSCc1nc[nH]c1C`, for which the Potency result in [1], in assay [2], in assay [3], in assay [4], in assay [5] and in assay [6] was “inactive” throughout. The Potency result in assay [7], in [8], in [9] and in assay [10] was “inactive” each time.

In the case of `CC(=O)OCC1=C(C(=O)O)N2C(=O)[C@@H](NC(=O)Cc3cccs3)[C@H]2SC1`, the Potency entry in [1], in assay [2], in assay [3], in [4], in [5] and in assay [6] was “inactive” each time. Also, the Potency result in [7], in [8], in assay [9] and in [10] was “inactive” throughout.

On to `CCCCNc1ccc(C(=O)OCCN(C)C)cc1`, for which the Potency result in [1], in [2], in assay [3], in assay [4], in assay [5] and in assay [6] was “inactive” each time. The Potency result in assay [7], in assay [8] and in assay [9] was “inactive” in each case.

With `NCCCNCCSP(=O)(O)O`, the Potency entry in [1], in assay [2], in [3], in [4], in assay [5] and in assay [6] was “inactive” each time. Also, the Potency result in [7], in assay [8], in [9] and in assay [10] was “inactive” in each case.

On to `COc1ccc(CN(CCN(C)C)c2ccccn2)cc1`, for which, in [1], the Potency is 5.01 µM (active). Also, the Potency result in assay [2], in assay [3], in [4], in [5], in [6] and in [7] was “inactive” throughout. In assay [8], the Potency entry is “inactive”.

Turning to `CCN(Cc1ccncc1)C(=O)C(CO)c1ccccc1` (stereo not drawn), the Potency result in [1], in assay [2], in assay [3], in [4], in [5] and in [6] was “inactive” in each case. In addition, the Potency entry in assay [7], in [8], in assay [9] and in [10] was “inactive” each time.

Regarding `CCN1CCC[C@H]1CNC(=O)c1c(O)c(Cl)cc(Cl)c1OC`, the Potency entry in [1], in assay [2], in assay [3], in [4], in assay [5] and in [6] was “inactive” in each case. Besides, the Potency entry in [7], in assay [8], in assay [9] and in assay [10] was “inactive” each time.

`CN1CCN(CC(=O)N2c3ccccc3C(=O)Nc3cccnc32)CC1`: the Potency result in assay [1], in assay [2], in assay [3], in [4], in assay [5] and in assay [6] was “inactive” throughout. Moreover, the Potency entry in assay [7], in assay [8] and in assay [9] was “inactive” in each case.

On to `NS(=O)(=O)c1cc2c(cc1Cl)NC(C1CC3C=CC1C3)NS2(=O)=O` (stereo not drawn), for which the Potency result in [1], in assay [2], in assay [3], in [4], in assay [5] and in assay [6] was “inactive” in each case. Further, the Potency entry in [7], in [8], in [9] and in assay [10] was “inactive” in each case.

Consider `C[N+](C)(C)CCCCCCCCCC[N+](C)(C)C`, for which the Potency in [1] was 3.16 µM (active); in assay [2] it was 5.01 µM (active); in assay [3], 5.01 µM (active); in assay [4], 7.08 µM (active); in assay [5], 3.98 µM (active); in assay [6], 2.51 µM (active). The Potency in assay [7] was 2.24 µM (active); in assay [8], 1.69 µM (active); in assay [9], 2.82 µM (active); in assay [10] it was 4.78 µM (active).

In the case of `Nc1ncn([C@@H]2O[C@H](CO)[C@@H](O)[C@H]2O)c(=O)n1`, the Potency entry in assay [1], in assay [2], in assay [3], in [4], in assay [5] and in [6] was “inactive” in each case. Moreover, the Potency result in assay [7], in assay [8], in assay [9] and in assay [10] was “inactive” each time.

In the case of `O=C1NCN(c2ccccc2)C12CCN(CCCC(c1ccc(F)cc1)c1ccc(F)cc1)CC2`, the Potency in assay [1] was 6.31 µM (active); in [2], 8.91 µM (active); in assay [3], 7.08 µM (active); in assay [4], 10 µM (active); in assay [5], 7.08 µM (active); in [6], 5.01 µM (active). Also, the Potency in assay [7] is 10 µM (active); in assay [9], 5.62 µM (active). Besides, the Potency entry in [8] is “inactive”.

As for `NC(=O)c1ncn([C@@H]2O[C@H](CO)[C@@H](O)[C@H]2O)c1O`, the Potency result in assay [1], in assay [2], in [3], in [4], in assay [5] and in assay [6] was “inactive” each time. Moreover, the Potency result in assay [7], in assay [8], in assay [9] and in assay [10] was “inactive” each time.

With `CC(=O)[C@@]1(O)CC[C@H]2[C@@H]3CCC4=CC(=O)CC[C@]4(C)[C@H]3CC[C@@]21C`, the Potency entry in assay [1], in [2], in assay [3], in assay [4], in assay [5] and in assay [6] was “inactive” in each case. The Potency result in [7], in assay [8], in assay [9] and in assay [10] was “inactive” each time.
